The source of these data is PubChem BioAssay AID652208 (Broad Institute, 2013).

Each structure is given as a SMILES string. Potency and affinity values are given separately. Calls of active or inactive are those of the source.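 Rule for the calls: active = Loss of cell signal with fitted half-effect dose at or below twice the top valid tested dose; inconclusive = Poor fit, or flat fit from -70 to -30 percent; inactive = Half-effect above limit, rising signal, or flat within 30 percent.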

The assay can be described thus: viability loss in HEK293T cells – cell-based, cherry-picks, cytotoxicity control for HIV Vif inhibitor project, dose response (AID 652208). Conditions: CellTiter-Glo luminescence, 24 h; series mostly up to 26 µM.
Consider `Cc1cc(/C=C2\C(=N)N3C(SCc4ccccc4)=NSC3=NC2=O)c(C)n1Cc1ccccc1`, for which the result was inactive.
For `CN1CCc2c(sc(NC(=O)c3cc(Cl)sc3Cl)c2C(N)=O)C1`, the outcome was inactive.
With `COc1ccc(Br)cc1C(=O)Nc1ccc(N2CCCC2)cc1`, the call was inactive.
For the molecule `COc1ccccc1Nc1nnc(C)c(=O)[nH]1`, the molecule was called inactive.
As for `Cc1cc(C(=O)Nc2c(F)c(F)c(F)c(F)c2F)n(-c2ccccc2)n1`, the molecule was called inactive.
Turning to `COc1cc(-c2cc(=O)c3c(O)c(OC)c(OC)cc3o2)cc(OC)c1O`, the call was inactive.
The same measure for `NS(=O)(=O)c1ccc(-c2ccc(/C=C3\SC(=O)NC3=O)o2)cc1`: “inactive”.
The same measure for `COc1ccc(C(=O)Nc2c(Cl)cc(Cl)cc2C(=O)N2CCOCC2)cc1`: “inactive”; for `CCN(CC)C1Oc2cc3c(cc2C(c2cc(OC)c(OC)c(OC)c2)C1C)OCO3` (configuration not stated): “inactive”.
The same measure for `N#Cc1c(C(F)(F)F)cc(-c2ccco2)nc1SCc1ccncc1`: “inactive”; for `CSc1ccc(CN(C)CC(=O)NCCc2ccccc2)cc1`: “inactive”; for `CC(C)(C)NC(=O)NC(=O)COc1ccccn1`: “inactive”.
Take `Cc1c(NC(=O)CC(O)(C(F)(F)F)C(F)(F)F)c(=O)n(-c2ccccc2)n1C`: the molecule was called inactive.
As for `CCOC(=O)C1CCCN1C(=O)C1(NC(C)=O)CCCC1` (configuration not stated), the call was inactive.
With `COc1cc(OC)cc(C(=O)N[C@H](C(=O)Nc2ccc3c(c2)OCO3)C(C)C)c1` the entry was “inactive”; with `Cc1nn(C)cc1CN(C)Cc1ccc(OCC(O)CN2CCCCC2)cc1` (configuration not stated), “inactive”; with `S=C(NC1CC1)N1CCc2ccccc2C1`, “inactive”.
Consider `COCCNCC(=O)Nc1nc(C)cs1`, for which the result was inactive.
With `COc1ccc(-c2nc(-c3ccccn3)nc(N3CCN(C)CC3)c2C#N)cc1`, the call was inactive.
For the molecule `c1ccc(-c2cn3nc(-c4ccccc4)c(-c4ccccc4)nc3n2)cc1`, the outcome was inactive.
For `COc1ccc(CCNC(=O)[C@@H](NC(N)=O)C(C)C)cc1`, the molecule was classed as inactive.
With `Cc1ccc(NC(=O)/C=C/C(=O)O)c(NC(=O)c2ccccc2)c1`, the outcome was inactive.
Turning to `CC(C)C(=O)N=C1SC2CS(=O)(=O)CC2N1Cc1ccccc1` (configuration not stated), the outcome was inactive.
Turning to `O=C(NNC(=O)c1cc2ccccc2oc1=O)c1ccccc1`, the result was inactive.
Take `CCC(=O)Nc1ccc(-c2cc3ccccc3oc2=O)cc1`: the molecule was classed as inactive.
On to `CN(C)c1ccc(C(=O)c2ccc(N(C)C)c3ccccc23)cc1`, for which the result was inactive.
In the case of `COc1ccc(C(=O)c2sc3nc(C)cc(-c4cccs4)c3c2N)cc1OC`, the outcome was inactive.
As to `COc1ccc(C(=O)Nc2cc(OC)c(NC(=O)Nc3ccccc3)cc2OC)cc1`, the outcome was inactive.
With `COc1ccc(-c2cc(C(=O)Nc3ccc4c(c3)OCO4)no2)cc1` the entry was “inactive”; with `O=C(COC(=O)c1ccccc1Br)NC1CCCC1`, “inactive”.
With `Cc1cccc2cc(COC(=O)c3ccco3)c(=O)[nH]c12` the entry was “inactive”; with `COC(=O)c1cc(Cl)c(NC(=O)c2cc3ccccc3o2)cc1OC`, “inactive”; with `COc1ccc(NC(=O)c2ccccc2NC(=O)CSc2ccc(C)cc2)cc1`, “inactive”.
In the case of `COc1ccc(N=C2NC(=O)S/C2=C\c2ccc(N(C)C)cc2)cc1`, the molecule was called inactive.
Take `CCn1c(CC(=O)Nc2ccccc2)nnc1SCC(=O)Nc1nnc(C)s1`: the outcome was inactive.
Turning to `COc1cc(-c2cnc3c(NC=O)cc(-c4ccccc4)cn23)cc(OC)c1OC`, the result was inactive.
On to `CCOC(=O)c1c(NC(=O)CCC(=O)N2CCOCC2)sc2c1CC(C)(C)OC2`, for which the molecule was called inactive.
